Compound activity: PubChem, several laboratories
In the library only some 5.4% were active in any assay of this set; here they are far more common.
aDG glyco up: increases alpha dystroglycan glycosylation; Pro5-aDG cells, alpha-DG glycosylation AlphaScreen (IIH6); 0% Pro5, 100% B10-LARGE cell signal; activation, % at 10 µM; actives 0.22% (n = 360,000);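 active = activation of at least 8% versus controls, or a plate z-score of at least 8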;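 note: Pro5 are CHO cells carrying HIG-tagged alpha-DG that lacks glycosylation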
ALR inh: human ALR oxidase inhibition via reduced H2O2; P55789; purified ALR, DTT oxidation, H2O2 HRP-luminol luminescence; inhibition, % (no concentration beside the values); actives 3.8% (n = 290,000);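 active = mean replicate inhibition above about 79%, with every replicate also reaching it, limit read from the data; inconclusive = only one of the two criteria met; inactive = mean below limit and not every replicate reaching it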
Target sequence (P55789 whole entry, looked up): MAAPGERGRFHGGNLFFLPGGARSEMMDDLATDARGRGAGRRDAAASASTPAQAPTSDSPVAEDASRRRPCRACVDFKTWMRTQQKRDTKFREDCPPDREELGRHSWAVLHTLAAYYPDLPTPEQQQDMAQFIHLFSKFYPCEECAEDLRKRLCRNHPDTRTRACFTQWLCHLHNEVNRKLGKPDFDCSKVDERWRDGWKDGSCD
PHOSPHO1 block: blocks human PHOSPHO1 phosphatase activity; Q8TCT1; recombinant PHOSPHO1, absorbance phosphatase assay; inhibition, % at 13.3 µM; actives 1.1% (n = 290,000); AID 1565; in the data active = inhibition above about 60%
Target sequence (Q8TCT1 whole entry, looked up): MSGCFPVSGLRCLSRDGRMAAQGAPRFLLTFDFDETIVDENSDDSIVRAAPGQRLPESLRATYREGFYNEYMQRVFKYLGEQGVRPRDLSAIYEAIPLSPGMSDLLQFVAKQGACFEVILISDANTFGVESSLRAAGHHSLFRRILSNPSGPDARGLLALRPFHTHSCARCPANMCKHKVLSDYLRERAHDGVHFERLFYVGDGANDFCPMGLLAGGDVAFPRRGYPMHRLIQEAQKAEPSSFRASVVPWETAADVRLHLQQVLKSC
APOBEC3A inh: blocks human APOBEC3A ssDNA deamination; AID 493011; actives 0.41% (n = 330,000); P31941; recombinant A3A, FAM/TAMRA ssDNA deamination fluorescence; inhibition, % at 20 µM;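 active = at least 40% inhibition at 20 µM here, with at most 30% in a related deaminase screen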
rCAG binder: binds r(CAG) RNA repeats | inhibition, % at 3 µM | AID 651821 | r(CAG) RNA repeat, TO-PRO-1 dye displacement fluorescence | actives 1.3% (n = 370,000);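 active = inhibition above the plate cutoff, the mean of all test compounds on that plate plus 3 SD, cut at about 35% in these data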;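 note: higher means more dye released from RNA so lower well fluorescence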
APOBEC3G inh: APOBEC3G (human) deaminase inhibition. Q9HC16. recombinant A3G, ssDNA deamination FAM/TAMRA fluorescence. inhibition, % at 20 µM. actives 0.28% (n = 330,000). AID 493012;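 active = inhibition of at least 40% at 20 µM, with no more than 30% in the related APOBEC3A deaminase screen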
A number is an active result; 0 = inactive; ? = inconclusive; - = no result given.

SMILES	aDG glyco up	ALR inh	PHOSPHO1 block	APOBEC3A inh	rCAG binder	APOBEC3G inh
O=C(CC1C(=O)NCCN1Cc1ccc(F)cc1)NC1CCCCCCC1 (configuration not stated)	0	0	65	0	0	0
Oc1c(Br)cc(Br)cc1CNn1cnnc1	0	99	0	0	0	0
CCOC(=O)C1CSCCS(=O)(=O)N1Cc1cc(F)ccc1Br (configuration not stated)	-	-	-	-	0	-
CN(c1ccccc1)c1ccc(/C=N/N2CCOCC2)cc1	0	99.1	0	0	0	0
CCc1ccc(OC)c(-c2csc(N)n2)c1	0	98	0	0	0	0
CCOc1cc(/C=C2/C(=O)ON=C2C)ccc1O	0	99	0	0	0	0
COc1cc(C(=O)n2nc(C)cc2C)ccc1O	0	94.8	0	0	0	0
C(=Nc1ccc(N2CCOCC2)cc1)c1c[nH]c2ccccc12	0	99	0	0	0	0
O=C(COc1ccccc1)N/N=C/c1ccc([N+](=O)[O-])o1	0	0	0	0	0	0
Cc1ccc(S(=O)(=O)N(C)/C(=N/S(=O)(=O)c2ccccc2)c2ccccc2)cc1	0	99	0	0	0	0
COC(=O)c1cccc(Nc2cc(C)n(-c3cccc(C(=O)OC)c3)c(=O)c2)c1	-	-	-	-	0	-
C[C@H](O)[C@@H]1CN2CCc3c([nH]c4c(-c5ccc6c(c5)OCO6)cccc34)[C@@H]2C[C@@H]1N(C)C(=O)Nc1ccccc1	-	-	-	-	0	-
CCCCc1c(-c2ccccc2OC)ncn1Cc1ccc([N+](=O)[O-])cc1	-	-	-	-	0	-
O=[N+]([O-])c1ccc(N/N=C/c2ccc[nH]2)cc1	0	0	90	-	0	-
CC1(C)Cc2c(sc3nc(SCC(=O)O)nc(N)c23)CO1	0	-	0	0	0	0
CCOC(=O)C1=CCN(S(=O)(=O)c2ccccc2C)C1c1cccc(Br)c1 (configuration not stated)	0	-	-	-	0	-
COc1cc(NC(=O)c2cc(S(=O)(=O)N3CCc4ccccc43)cn2C)cc(OC)c1OC	0	0	65	0	0	0
Cc1ccc(/C=C2/SC(=O)NC2=S)o1	0	-	68	0	-	0
O=C(N/N=C/c1ccccn1)c1sc2ccccc2c1Cl	0	0	0	0	0	0
CC(=O)Nc1ccc2c(c1)nc1n2CCSC1	0	99	0	0	0	0
Cc1cccc(-c2cccc3c4c([nH]c23)[C@@H]2C[C@H](N(C)C(=O)Nc3ccccc3C)[C@H]([C@H](C)O)C(=O)N2CC4)c1	-	-	-	-	0	-
CN1CCCCC(NC(=O)c2ccccn2)C1=O (configuration not stated)	-	-	-	-	0	-
CC(Sc1ccc2c(c1)OCCO2)C(=O)Nc1ccc(N2CCOCC2)cc1 (configuration not stated)	0	99	0	0	0	0
Nc1cccc(C(=O)Nc2ccc(N)cc2Cl)c1	0	98.6	0	0	0	0
Cc1ccc(OCCCN(C)C)c(Br)c1	0	0	0	0	0	0
SMILES	aDG glyco up	ALR inh	PHOSPHO1 block	APOBEC3A inh	rCAG binder	APOBEC3G inh
CC(C)C1Cc2c(C#N)c(N)sc(=S)c2CO1 (configuration not stated)	0	0	88.6	0	0	0
NC(=O)c1c(N)[nH]c(C(=O)c2ccccc2)c1-c1ccc2c(c1)OCO2	-	-	-	-	0	-
CCOc1ccc(-c2noc([C@@H]3O[C@H](CO)[C@@H](O)[C@H]3O)n2)cc1	0	-	-	-	0	-
Cc1cccc(N2CCN(Cc3nc(CC4CC4)no3)CC2)n1	0	0	60	0	0	0
CCOC(=O)c1c(NC(=O)c2noc3c2CCCC3)sc(C)c1C	-	-	92	-	-	-
CCOC(=O)Cc1csc(NC(=O)Cc2ccc([N+](=O)[O-])cc2)n1	0	98.3	0	0	0	0
CCN(CC)c1ccc(N)cc1	0	96.6	-	0	-	0
Cc1cn(C2CCCCC2)c(=O)n(-c2ccccc2)c1=O	0	-	-	-	0	-
COc1ccc(-c2csc(N)n2)cc1F	0	96	0	0	0	0
CC(C)C[C@@H]1COc2cccc(F)c2S(=O)(=O)N1C	-	-	-	-	0	-
O=C(COc1ccccc1)NNc1c2ccccc2nc2ccccc12	0	98	0	0	0	0
O=C(NC(Cc1ccccc1)C(=O)O)/C(=C/c1ccc([N+](=O)[O-])cc1)NC(=O)c1ccccc1 (configuration not stated)	0	96	0	0	0	0
COC(=O)Cn1c2[n+](c3ccccc31)CC(O)CS2 (configuration not stated)	0	0	0	0	0	0
COc1cc(/C=C2\SC(=O)N(CC(=O)Nc3cccc(C)c3)C2=O)cc([N+](=O)[O-])c1O	0	-	62	-	0	-
CC(=O)N(c1cccc(C)c1)C1SC(=O)N(c2ccccc2)C1=O (configuration not stated)	0	0	0	0	0	0
CC(=O)c1ccc(-n2nnnc2SCC(=O)Nc2cccc(NC(=O)c3ccco3)c2)cc1	0	99	0	0	0	0
COc1nccnc1NS(=O)(=O)c1ccc(NC(=S)NC(=O)/C=C/c2ccccc2)cc1	0	0	0	0	0	0
Cc1c(Cl)c(C(=O)NNC(=S)Nc2ccc(F)cc2)nn1C	0	81	0	0	0	0
COc1ccc(NC(=S)Nc2ncccc2C)cc1OC	0	83	0	0	0	0
COC(=O)[C@]12C[C@H](CC(=O)N3CCCC3)C(=O)N(Cc3ccc(Cl)cc3Cl)C1=C[C@H](C(C)C)O[C@@H]2C1CC1	-	-	-	-	0	-
COC(=O)c1[nH]c2ccc(C)cc2c1NC(=O)CN1CCN(Cc2ccccc2)CC1	0	0	85	0	0	0
O=S(=O)(CC1NCCc2ccccc21)NCc1ccc(F)cc1 (configuration not stated)	-	-	-	-	0	-
O=C(CSc1nc(O)cc(=O)[nH]1)N1c2ccccc2Sc2ccccc21	0	99	0	0	0	0
COc1cccc(Oc2nnnn2-c2ccccc2)c1	0	0	0	0	0	0
O=c1c2c(n3nnnc3n1Cc1ccc(Cl)cc1)-c1ccccc1CC21CCCC1	-	-	-	-	0	-
O=C(Nc1ccc(OC(F)(F)F)cc1)Nc1nc2ncccn2c1-c1ccc(C(F)(F)F)cc1	-	-	-	-	0	-
CC(NC(=O)CSc1nc(=O)cc(N)n1CCc1ccccc1)c1ccccc1 (configuration not stated)	0	-	0	0	0	0
